Compounds with a hit are over-represented: about 21% of the library has one in this group of screens.
Shiga inhibitor = inhibitors of Shiga toxin in Vero cells | Vero cells, Shiga toxin protein synthesis inhibition reporter | inhibition, % at 38.7 µM | hit rate 9.2% among 290,000 | AID 2315; in the data active = inhibition mostly above about 28%, no sharp cut-off; inactive = mostly below about 43%
HCV inh = blocks hepatitis C virus; hit rate 3.4% among 340,000; AID 651820; Potency, µM (titrated, usually from 41.8 µM), usual class: inhibitors; Huh7.5.1 HCVcc-Cre infection, luciferase reporter, 44 h
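A cell-based infection assay in which seeded cells (1,000 per well) receive test compound after 4 h, are inoculated with HCVcc-Cre at approximately 0.5 moi, and are incubated 44 h before luminescence detection.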
AMA1 RON2 block = AMA1-RON2 (P. falciparum) interaction inhibition | AlphaScreen AMA1-biotinylated RON2 peptide binding | hit rate 0.2% among 360,000 | Potency, µM (highest dose often 58.2 µM), hits mostly inhibitors; note: nearly all actives have a fitted effect of over 45% in size
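AMA1 (3D7) with his tag at 25 nM final met compounds first, then biotinylated RON2 peptide at 25 nM; detection used donor plus acceptor beads, 10 µg/mL apiece, read by AlphaScreen after 30 min at room temperature.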
Pf growth 96h = P. falciparum growth inhibition at 96 hour, primary screen for plastid delayed-death inhibitors; P. falciparum luciferase reporter growth, 96 h; Potency, µM (top dose mostly 28.7 µM), usual class: inhibitors; hit rate 6.9% among 320,000
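Delayed-death screen, second-generation endpoint: infected erythrocytes, 2% hematocrit, 0.05% parasitemia final; 96 hours at 37 C, 5% CO2; luciferase detection reagent; luminescence decrease equals reduced growth.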
Cycloheximide cs = affects cycloheximide protein synthesis inhibition readout, counter-screen; cell reporter, cycloheximide protein synthesis inhibition counterscreen; max response, %; hit rate 12% among 300,000; AID 2314; in the data active = max response mostly above about 13%, no sharp cut-off; inactive = mostly below about 14%; note: read at 38.3 µM for the half of the compounds with a filed dose
Pf growth 48h = inhibits P. falciparum growth in the first generation, 48 h | P. falciparum luciferase growth in erythrocytes, 48 h | Potency, µM (titrated, usually from 28.7 µM), usual class: inhibitors | hit rate 5.9% among 310,000 | AID 504832
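First compound was added to culture medium, then infected red cells at 0.1% parasitemia and 2% hematocrit (final). After incubation at 37 C under 5% CO2, luciferase detection reagent was dispensed and light output recorded.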
HCV inh confirm = confirmation of hepatitis C virus inhibitors; HCVcc-Cre infectious virus cell assay, luciferase, inhibition; hit rate 78% among 640; shares compounds with HCV inh; Potency, µM (doses to about 41.8 µM), actives largely listed as inhibitors; note: nearly all actives have a fitted effect of over 80% in size
HCV host tox = toxic to HCV host cells, flagging false HCV inhibitors | hit rate 22% among 640 | Potency, µM (top dose mostly 41.8 µM), most hits filed as inhibitors | HCV host cell line cytotoxicity counterscreen | shares compounds with HCV inh;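 note: 44 h compound exposure; nearly all actives have a fitted effect of over 55% in size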
Hits are given with their value; 0 = inactive; ? = inconclusive; - = no result shown; [ ] = remark or other dose. Unless noted, calls come from the whole dose curve; as a rule, active = well fitted curve in the direction sought with a large enough effect; inconclusive = small, poorly fitted or top-dose-only effect, or another doubt; inactive = no such curve, though single readings can be large; an effect the other way counts as inactive or inconclusive.

SMILES	Shiga inhibitor	HCV inh	AMA1 RON2 block	Pf growth 96h	Cycloheximide cs	Pf growth 48h	HCV inh confirm	HCV host tox
CC1(C(=O)NS(=O)(=O)c2ccc(C#N)cc2)CCN1C(=O)C1(c2ccccc2)CCCC1 (stereo not drawn)	-	-	0	-	-	-	-	-
CC1(C)Oc2ccc3ccc(=O)oc3c2-c2cn[nH]c21	0	7.1µM	0	9.3µM	0	?	?	?
CC(=O)c1ccc(NC(=O)NNS(=O)(=O)c2ccc([N+](=O)[O-])cc2)cc1	0	0	0	0	0	0	-	-
CC1CC(C)CN(S(=O)(=O)c2ccc3c(c2)CC(C)N3C(=O)C2CC2)C1 (stereo not drawn)	0	0	0	?	0	?	-	-
COc1ccc(CC(=O)Nc2ccccc2C(F)(F)F)cc1S(=O)(=O)N1CCOCC1	-	-	0	-	-	-	-	-
COc1cc(OC)cc(-c2sc3ccc(OC)cc3c2C#CC2(N)CCCCC2)c1	-	0	0	-	-	-	-	-
COc1ccccc1NC(=O)c1ccc(NC(=O)COC(=O)c2ccc(O)cc2)cc1	-	?	0	0	-	?	?	?
COc1ccc(NC(=O)C2c3ccccc3OCC(=O)N2CCc2ccccc2)cc1 (stereo not drawn)	-	-	0	-	-	-	-	-
Cc1nnsc1C(=O)NC1CCCc2c1cnn2-c1ccc(C(C)(C)C)cc1 (stereo not drawn)	0	1.6µM	0	?	0	?	3.1µM	5.6µM
C=CCNc1nc(NCCOC)c2sc(-c3ccccc3)cc2n1	-	-	0	-	-	-	-	-
Cn1cc(CNCc2ccc(OC(F)(F)F)cc2)c(-c2ccc3c(c2)OCCO3)n1	0	1µM	0	?	0	0	1µM	5µM
CN(C)CC/C=C1/c2ccc(F)cc2Sc2ccc(Cl)cc21	-	8.9µM	?	-	-	-	14µM	0
O=C(Nc1ccc([N+](=O)[O-])cc1)/C(=C/c1cccc([N+](=O)[O-])c1)NC(=O)C1CCCCC1	0	?	0	?	0	?	22µM	0
CC(C)c1ccc(NC(=O)C2(C)Cc3c(-c4ccc(N(C)C)cc4)ccnc3O2)cc1 (stereo not drawn)	-	-	0	-	-	-	-	-
CC1CN(C)C(C)c2c1oc1ccc([N+](=O)[O-])cc21 (stereo not drawn)	0	?	0	0	0	0	25µM	0
Cn1nnnc1Sc1c(Cl)cccc1[N+](=O)[O-]	0	0	0	?	0	0	-	-
COc1cc(OC)cc(C(=O)Nc2nc(-c3ccccc3)c(-c3ccccc3)o2)c1	0	7.1µM	0	?	0	?	13µM	0
CCN(CC(=O)Nc1ccc([N+](=O)[O-])cc1OC)c1ccccc1	0	3.2µM	0	9.3µM	0	?	14µM	0
CCCCN1C(=O)C(=O)N(CC(=O)Nc2cc(OCC)c(N3CCOCC3)cc2OCC)C1=O	0	0	0	0	0	0	-	-
Cc1ccc2sc(N(CCCN(C)C)C(=O)c3ccc(Br)s3)nc2c1C	0	7.1µM	25µM	?	0	?	?	0
O=C1OCCN1C(=O)[C@H]1[C@H](c2ccc([N+](=O)[O-])cc2)C(c2ccc(F)cc2)=NN1c1ccc(Br)cc1	0	0	0	-	0	-	?	0
O=c1c2ccccc2nc2n1CCN2Cc1ccc(Cl)cc1	0	?	0	2.3µM	33	2.1µM	6.3µM	?
COc1ccc(C)cc1NC(=O)c1cc(C2CC2)nc2c1c(C)nn2C1CCS(=O)(=O)C1 (stereo not drawn)	-	0	0[11.6 µM]	-	-	-	-	-
CCn1c(SC)nnc1-c1sc2cc(Cl)ccc2c1Cl	71	5.6µM	0	-	14	?	0	0
COc1ccc(N(CC(=O)NC2CC2)S(=O)(=O)c2ccccc2)cc1	0	0	0	0	0	0	-	-
CC(=O)c1ccc(OC(=O)c2nc(-c3ccccc3)oc2C)cc1	0	0	0	0	0	0	-	-
CN1CCc2c(sc(NC(=O)c3ccc([N+](=O)[O-])o3)c2C(N)=O)C1	25	4µM	0	?	27	?	14µM	?
COCCn1c(=O)[nH]c2cc(C(=O)N3CCN(c4ccc(Cl)cc4)CC3)ccc2c1=O	0	8.9µM	0	0	0	0	7µM	?
